# According to PubChem BioAssay (NCATS):
# Inconclusive results are not listed. Active and inactive are the calls of the source. The call rests on the fitted dose curve; in most records, active means well fitted curve in the direction sought with a large enough effect; inconclusive means small, poorly fitted or top-dose-only effect, or another doubt; inactive means no such curve, though single readings can be large; an effect the other way counts as inactive or inconclusive.
# Tests used:
# [1] = Quantitative High-Throughput drug screen in 47 multiple myeloma cell lines against the NCATS MIPE library collection: INA6_PLB cell viability assay (AID 1918965; further: nearly all actives have a fitted effect of over 55% in size; further: potency means the concentration at half of the fitted maximal effect)
# Outline: (§1)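 Viability readout: CellTiter-Glo luminescence following 5 min room-temperature incubation with reagent. Prior exposure: 48 h, 37C, humidified 5% CO2, 500 cells per well.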
# [2] = Quantitative High-Throughput drug screen in 47 multiple myeloma cell lines against the NCATS MIPE library collection: JJN3_DSMZ cell viability assay (AID 1918966; further: nearly all actives have a fitted effect of over 50% in size; further: potency means the concentration at half of the fitted maximal effect)
# Outline: (§2)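 qHTS of the MIPE 4.0 collection: 500 myeloma cells/well, 48 h drug exposure at 37C in 5% CO2, then CellTiter-Glo for 5 min at room temperature before luminescence reading.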
# [3] = Quantitative High-Throughput drug screen in 47 multiple myeloma cell lines against the NCATS MIPE library collection: KMS27_JCRB cell viability assay (AID 1918970); settings: KMS27 myeloma cells, CellTiter-Glo ATP viability, 48 h; viability (% of DMSO): at 45.8 µM (top of the series); further: nearly all actives have a fitted effect of over 30% in size; further: potency means the concentration at half of the fitted maximal effect
# Outline: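 Myeloma cells (500 per well) were exposed to MIPE 4.0 compounds for 48 h at 37 °C, 5% CO2; viability was read as ATP luminescence with CellTiter-Glo, normalized to DMSO-only (100%) and media-only (0%) wells.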
# [4] = Quantitative High-Throughput drug screen in 47 multiple myeloma cell lines against the NCATS MIPE library collection: KMS12BM_JCRB cell viability assay (AID 1918971); further: nearly all actives have a fitted effect of over 35% in size; further: potency means the concentration at half of the fitted maximal effect
# Outline: (§3)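 Myeloma cells (500 per well) were exposed to MIPE 4.0 compounds by pin transfer and incubated 48 hours at 37C, 5% CO2. Viability was read as ATP by CellTiter-Glo luminescence, normalised to DMSO (100%) and media-only (0%) wells.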
# [5] = Quantitative High-Throughput drug screen in 47 multiple myeloma cell lines against the NCATS MIPE library collection: MOLP8_DSMZ cell viability assay (AID 1918977); further: nearly all actives have a fitted effect of over 45% in size; further: potency means the concentration at half of the fitted maximal effect
# Outline: (§4)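 Cells were exposed to library compounds for 48 hours, after which ATP was measured by CellTiter-Glo. Signal was taken as median relative luminescence units.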
# [6] = Quantitative High-Throughput drug screen in 47 multiple myeloma cell lines against the NCATS MIPE library collection: OCIMY1_PLB cell viability assay (AID 1918979); further: nearly all actives have a fitted effect of over 35% in size
# Outline: as §4
# [7] = Quantitative High-Throughput drug screen in 47 multiple myeloma cell lines against the NCATS MIPE library collection: MM1R_ATCC cell viability assay (AID 1918981); further: nearly all actives have a fitted effect of over 35% in size; further: potency means the concentration at half of the fitted maximal effect
# Outline: as §4
# [8] = Quantitative High-Throughput drug screen in 47 multiple myeloma cell lines against the NCATS MIPE library collection: KMS34_JCRB cell viability assay (AID 1918985); further: nearly all actives have a fitted effect of over 40% in size; further: potency means the concentration at half of the fitted maximal effect
# Outline: as §4
# [9] = Quantitative High-Throughput drug screen in 47 multiple myeloma cell lines against the NCATS MIPE library collection: Karpas25_ECACC cell viability assay (AID 1918968; further: nearly all actives have a fitted effect of over 35% in size; further: potency means the concentration at half of the fitted maximal effect)
# Outline: as §2
# [10] = Quantitative High-Throughput drug screen in 47 multiple myeloma cell lines against the NCATS MIPE library collection: KMS26_JCRB cell viability assay (AID 1918975); further: nearly all actives have a fitted effect of over 45% in size; further: potency means the concentration at half of the fitted maximal effect
# Outline: as §3
# [11] = Quantitative High-Throughput drug screen in 47 multiple myeloma cell lines against the NCATS MIPE library collection: MMM1_PLB cell viability assay (AID 1918976)
# Outline: as §4
# [12] = Quantitative High-Throughput drug screen in 47 multiple myeloma cell lines against the NCATS MIPE library collection: MM1S_ATCC cell viability assay (AID 1918980); further: nearly all actives have a fitted effect of over 45% in size; further: potency means the concentration at half of the fitted maximal effect
# Outline: as §4
# [13] = Quantitative High-Throughput drug screen in 47 multiple myeloma cell lines against the NCATS MIPE library collection: H1112_PLB cell viability assay (AID 1918967; further: nearly all actives have a fitted effect of over 30% in size; further: potency means the concentration at half of the fitted maximal effect)
# Outline: as §2
# [14] = Quantitative High-Throughput drug screen in 47 multiple myeloma cell lines against the NCATS MIPE library collection: KMS20_JCRB cell viability assay (AID 1918973); further: nearly all actives have a fitted effect of over 45% in size; further: potency means the concentration at half of the fitted maximal effect
# Outline: as §2
# [15] = Quantitative High-Throughput drug screen in 47 multiple myeloma cell lines against the NCATS MIPE library collection: NCIH929_DSMZ cell viability assay (AID 1918978); further: nearly all actives have a fitted effect of over 35% in size; further: potency means the concentration at half of the fitted maximal effect
# Outline: as §4
# [16] = Quantitative High-Throughput drug screen in 47 multiple myeloma cell lines against the NCATS MIPE library collection: LP1_DSMZ cell viability assay (AID 1918982); further: nearly all actives have a fitted effect of over 35% in size; further: potency means the concentration at half of the fitted maximal effect
# Outline: as §4
# [17] = Quantitative High-Throughput drug screen in 47 multiple myeloma cell lines against the NCATS MIPE library collection: L363_DSMZ cell viability assay (AID 1918984); settings: L363 myeloma viability, CellTiter-Glo ATP luminescence, 48 h; viability (% of control): at 45.8 µM (top of the series); further: nearly all actives have a fitted effect of over 40% in size; further: potency means the concentration at half of the fitted maximal effect
# Outline: as §4
# [18] = Quantitative High-Throughput drug screen in 47 multiple myeloma cell lines against the NCATS MIPE library collection: KMS12PE_JCRB cell viability assay (AID 1918972); further: nearly all actives have a fitted effect of over 30% in size; further: potency means the concentration at half of the fitted maximal effect
# Outline: as §1
# [19] = Quantitative High-Throughput drug screen in 47 multiple myeloma cell lines against the NCATS MIPE library collection: KMS28PE_JCRB cell viability assay (AID 1918983); further: nearly all actives have a fitted effect of over 35% in size; further: potency means the concentration at half of the fitted maximal effect
# Outline: as §4
# [20] = Quantitative High-Throughput drug screen in 47 multiple myeloma cell lines against the NCATS MIPE library collection: KMS21BM_JCRB cell viability assay (AID 1918974); settings: ATP luminescence, 48 h; viability: at 45.8 µM (top of the series); further: potency means the concentration at half of the fitted maximal effect
# Outline: as §2
compound,measurement,setting,value
COc1cc([C@@H]2c3cc4c(cc3[C@@H](O[C@@H]3O[C@@H]5CO[C@@H](C)O[C@@H]5[C@H](O)[C@@H]3O)[C@H]3COC(=O)[C@H]23)OCO4)cc(OC)c1O,Potency,[1],0.332 µM (active)
same,Potency,[2],inactive
same,Potency,[3],0.418 µM (active)
same,Potency,[4],1.48 µM (active)
same,Potency,[5],inactive
same,Potency,[6],inactive
same,Potency,[7],0.372 µM (active)
same,Potency,[8],4.18 µM (active)
COc1cc2c(cc1Cc1cccc(Cl)c1F)c(=O)c(C(=O)O)cn2[C@H](CO)C(C)C,Potency,[1],13.2 µM (active)
same,Potency,[2],16.6 µM (active)
same,Potency,[9],14.8 µM (active)
same,Potency,[4],6.62 µM (active)
same,Potency,[10],20.9 µM (active)
same,Potency,[11],16.6 µM (active)
same,Potency,[5],13.2 µM (active)
same,Potency,[12],16.6 µM (active)
same,Potency,[8],20.9 µM (active)
Nc1[nH]nc2nnc(-c3c(-c4ccccc4)nn4ccccc34)cc12,Potency,[1],1.05 µM (active)
same,Potency,[13],4.18 µM (active)
same,Potency,[9],1.66 µM (active)
same,Potency,[3],1.87 µM (active)
same,Potency,[4],inactive
same,Potency,[14],2.09 µM (active)
same,Potency,[10],inactive
same,Potency,[15],3.72 µM (active)
same,Potency,[12],0.264 µM (active)
same,Potency,[7],23.5 µM (active)
same,Potency,[16],inactive
same,Potency,[17],2.64 µM (active)
O=C(C=Cc1ccc(O)cc1)c1ccc(O)cc1O,Potency,[1],3.32 µM (active)
same,Potency,[2],14.8 µM (active)
same,Potency,[9],23.5 µM (active)
same,Potency,[4],20.9 µM (active)
same,Potency,[18],14.8 µM (active)
same,Potency,[10],23.5 µM (active)
same,Potency,[11],5.9 µM (active)
same,Potency,[5],14.8 µM (active)
same,Potency,[15],16.6 µM (active)
same,Potency,[12],23.5 µM (active)
same,Potency,[19],23.5 µM (active)
Cc1cc(CS(=O)(=O)c2ccccc2)cc(OCc2ccc(CN3CCC[C@H]3CO)cc2)c1,Potency,[1],18.7 µM (active)
same,Potency,[13],16.6 µM (active)
same,Potency,[9],16.6 µM (active)
same,Potency,[3],4.18 µM (active)
same,Potency,[4],16.6 µM (active)
same,Potency,[18],16.6 µM (active)
same,Potency,[20],1.18 µM (active)
same,Potency,[10],5.26 µM (active)
same,Potency,[6],inactive
same,Potency,[12],4.69 µM (active)
same,Potency,[17],8.33 µM (active)
same,Potency,[8],inactive
CC(C)Oc1cc(Nc2nc(N[C@@H](C)c3ccc(F)cn3)ncc2Cl)[nH]n1,Potency,[1],7.43 µM (active)
same,Potency,[2],20.9 µM (active)
same,Potency,[9],10.5 µM (active)
same,Potency,[18],23.5 µM (active)
same,Potency,[14],4.69 µM (active)
same,Potency,[20],5.26 µM (active)
same,Potency,[15],5.26 µM (active)
same,Potency,[7],26.4 µM (active)
same,Potency,[17],23.5 µM (active)
FC(F)(F)c1ccc(C=Cc2nc(COc3ccc(CCCCn4ccnn4)cc3)co2)cc1,Potency,[1],0.0132 µM (active)
same,Potency,[2],inactive
same,viability (% of DMSO),[3],74.6% (active)
same,Potency,[4],0.0526 µM (active)
same,Potency,[10],0.0019 µM (active)
same,Potency,[15],0.0235 µM (active)
same,Potency,[19],0.132 µM (active)
same,Potency,[17],0.001 µM (active)
CC(=O)N1CCN(c2ccc(OCc3nn(C)c(C)c3-c3cccc4c(CCCOc5cc(C)c(Cl)c(C)c5)c(C(=O)O)n(Cc5cccnc5)c34)cc2)CC1,Potency,[1],1.66 µM (active)
same,Potency,[13],7.43 µM (active)
same,Potency,[9],3.32 µM (active)
same,Potency,[3],8.33 µM (active)
same,Potency,[18],18.7 µM (active)
same,Potency,[14],2.96 µM (active)
same,Potency,[10],18.7 µM (active)
same,Potency,[5],20.9 µM (active)
same,Potency,[15],2.96 µM (active)
same,Potency,[6],inactive
same,Potency,[12],14.8 µM (active)
same,Potency,[7],20.9 µM (active)
same,Potency,[16],inactive
same,Potency,[19],20.9 µM (active)
same,Potency,[17],18.7 µM (active)
CN(C)c1nc(Cc2ccc(NC(=O)c3ccc(C(F)(F)F)cc3)cc2)nc(N(C)C)c1CC(=O)O,Potency,[1],inactive
same,Potency,[13],inactive
same,Potency,[9],10.5 µM (active)
same,Potency,[3],inactive
same,Potency,[4],inactive
same,Potency,[18],inactive
same,Potency,[10],inactive
same,Potency,[15],inactive
same,Potency,[6],inactive
same,Potency,[12],2.96 µM (active)
same,Potency,[7],9.35 µM (active)
same,Potency,[19],5.26 µM (active)
O=C(O)C1=CC(O)C(O)[C@H](O)C1 (stereo not given in full),Potency,[1],inactive
same,Potency,[13],inactive
same,Potency,[9],inactive
same,Potency,[3],inactive
same,Potency,[4],inactive
same,Potency,[18],inactive
same,Potency,[6],inactive
same,Potency,[12],inactive
same,Potency,[16],inactive
same,Potency,[19],inactive
same,Potency,[8],inactive
C[C@]12C=CC(=O)C=C1CC[C@@H]1[C@@H]2[C@@H](O)C[C@@]2(C)[C@@H]1CC[C@]2(O)C(=O)CO,Potency,[1],5.9 µM (active)
same,Potency,[13],inactive
same,Potency,[9],0.296 µM (active)
same,Potency,[3],inactive
same,Potency,[4],11.8 µM (active)
same,Potency,[18],inactive
same,Potency,[11],0.166 µM (active)
same,Potency,[5],0.0743 µM (active)
same,Potency,[15],2.35 µM (active)
same,Potency,[12],5.26 µM (active)
same,Potency,[7],6.62 µM (active)
same,Potency,[16],0.0469 µM (active)
same,Potency,[19],inactive
same,Potency,[8],0.187 µM (active)
CS(=O)(=O)c1ccc(C2=C(c3ccccc3)C(=O)OC2)cc1,Potency,[1],inactive
same,Potency,[13],inactive
same,Potency,[9],inactive
same,Potency,[3],inactive
same,Potency,[4],inactive
same,Potency,[14],inactive
same,Potency,[10],inactive
same,Potency,[5],inactive
same,Potency,[15],inactive
same,Potency,[6],inactive
same,Potency,[7],inactive
same,Potency,[16],inactive
same,Potency,[19],inactive
same,Potency,[17],inactive
same,Potency,[8],inactive
Nc1nc(Cl)nc2c1ncn2[C@@H]1O[C@H](CO)[C@@H](O)[C@H]1F,Potency,[1],0.0148 µM (active)
same,Potency,[2],0.372 µM (active)
same,Potency,[9],0.526 µM (active)
same,Potency,[18],0.833 µM (active)
same,Potency,[14],0.0264 µM (active)
same,Potency,[11],2.09 µM (active)
same,Potency,[15],0.0332 µM (active)
same,Potency,[19],0.0418 µM (active)
same,Potency,[17],0.0526 µM (active)
